Results filed as inconclusive are left out. Values without a mark were called inactive. The source made the active and inactive calls. Calls follow the shape of the dose curve; as a rule, active = well fitted inhibition curve with a large enough effect; inconclusive = small, poorly fitted or top-dose-only effect; inactive = flat fitted curve, though single readings scatter. Where a SMILES comes first, the peptide text is derived from it.
Each compound was assayed against Calcium and integrin-binding protein 1 (Homo sapiens) (UniProt Q99828) (assay: Primary qHTS for Identification of Calcium Integrin Binding Protein 1 (CIB1) Competitor (AID 1508620;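 also: GST tagged CIB1 binding a fluorescein labelled alphaIIb integrin peptide tracer; top concentration of the series differs between compounds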)). Conditions: CIB1-GST / FITC-alphaIIb peptide fluorescence polarization; series mostly up to 57.7 µM; activity change, negative = inhibition: at the top concentration.
Sequence of Calcium and integrin-binding protein 1 (Homo sapiens) (Q99828 whole entry, looked up): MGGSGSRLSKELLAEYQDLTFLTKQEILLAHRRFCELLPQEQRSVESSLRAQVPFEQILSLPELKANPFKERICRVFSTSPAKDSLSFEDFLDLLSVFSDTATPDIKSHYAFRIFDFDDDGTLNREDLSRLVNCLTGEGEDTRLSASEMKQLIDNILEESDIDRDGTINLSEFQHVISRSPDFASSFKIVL
How it was run: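 Fluorescence polarization competition: CIB1-GST (1 uM final) preincubated with compound 15 min at room temperature, then FITC-labeled alphaIIb peptide (100 nM final) added for another 15 min. Polarization read at Ex 480/Em 540.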
`C[C@@H]1O[C@@H](O[C@@H]2[C@@H](O)[C@H](O[C@@H]3[C@@H](O)[C@@H](O)[C@H](O[C@H]4[C@H](OC(=O)[C@]56CCC(C)(C)C[C@H]5C5=CCC7[C@@]8(C)C[C@H](O)[C@H](O[C@@H]9O[C@@H](C)[C@H](O)[C@@H](O)[C@H]9O)[C@@](C)(CO)C8CC[C@@]7(C)[C@]5(C)C[C@H]6O)O[C@H](C)[C@H](O)[C@@H]4O)O[C@H]3C)OC[C@H]2O)[C@H](O)[C@H](O)[C@H]1O` (some centres undefined) gave an activity change, negative = inhibition of 1.34% [at 12.4 µM]. For `CC12CC34C=CC(=O)C(C)(CCC(=O)O)C3C(CC1C4)O2` (centres undefined), the “activity change, negative = inhibition” value was -0.0631% [at 114 µM]. With `CC1(C)CCCC2(C)C1C(O)C=C(CO)C2(O)C(=O)O` (centres undefined) the “activity change, negative = inhibition” value was 3.29% [at 114 µM]. `N[C@H]1C[C@H]1c1ccc(-c2cccc(O)c2)cc1` was tested, and the Potency was “inactive”. `C=C(C(=O)O)[C@@H]1CC=C2CCC[C@H](C)[C@@]2(C)C1` was tested, and the “activity change, negative = inhibition” value was 1.92% [at 114 µM]. For `CC(C)=CCC[C@](C)(O[C@@H]1O[C@H](CO[C@@H]2OC[C@@H](O)[C@H](O)[C@H]2O)[C@@H](O)[C@H](O)[C@H]1O)[C@H]1CC[C@]2(C)[C@@H]1[C@H](O)C[C@@H]1[C@@]3(C)CC[C@H](O[C@@H]4O[C@H](CO)[C@@H](O)[C@H](O)[C@H]4O[C@@H]4O[C@H](CO)[C@@H](O)[C@H](O)[C@H]4O)C(C)(C)[C@@H]3CC[C@]12C`, the “activity change, negative = inhibition” value was -1.61%. `COc1cc(N2CCC(O)CC2)ccc1Nc1cc(Nc2ccccc2S(=O)(=O)C(C)C)c2cc[nH]c2n1` was tested, and the Potency was “inactive”. For `COc1cc(/C=C/c2cc(O)cc(O[C@@H]3O[C@H](CO)[C@@H](O)[C@H](O)[C@H]3O)c2)ccc1O`, the “activity change, negative = inhibition” value was 1.66%. For `COc1c2c(c(C)c3c1C(=O)OC3)OC1(C)CC(O)C3(O)C(C)(C)OC(=O)CCC3(C)C1C2` (centres undefined), the “activity change, negative = inhibition” value was -0.501%. For `CC1NC(=O)CNC(=O)C(C(C)C)NC(=O)C2CCCN2C(=O)C(C(C)C)NC(=O)C(Cc2c[nH]c3ccccc23)NC1=O` (centres undefined) (cyclo(GAWVPV); configuration not given here), the “activity change, negative = inhibition” value was 0.42% [at 30.2 µM]. In the case of `C[C@@H]1C/C=C/C=C\C=C\C=C\[C@H](O[C@@H]2O[C@H](C)[C@@H](O)[C@H](N)[C@@H]2O)C[C@@H]2O[C@](O)(C[C@@H](O)C[C@H]3O[C@@H]3/C=C/C(=O)O1)C[C@H](O)[C@H]2C(=O)O`, the “activity change, negative = inhibition” value is reported as 1.59% [at 30.2 µM]. For `C/C(=C/CCC(CO)C1CCC2(C)C3CCC4C(C)(C)C(OC5OC(CO)C(O)C(O)C5O)CC(O)C45CC35CCC12C)COC1OC(CO)C(O)C(O)C1O` (centres undefined), the “activity change, negative = inhibition” value was 1.34% [at 30.2 µM]. With `O=C(/C=C/c1ccc(O)cc1)O[C@H]1[C@@H]2C=CO[C@@H](O[C@@H]3O[C@H](CO)[C@@H](O)[C@H](O)[C@H]3O)[C@@H]2[C@@]2(CO)O[C@@H]12` the “activity change, negative = inhibition” value was 0.028%. For `CC1CC(O)C2(C)C(C(=O)O)=CCCC2C1(C)CCc1ccoc1` (centres undefined), the “activity change, negative = inhibition” value was -3.55%. With `O=C(NCc1ccc(OC(F)(F)F)cc1)C1c2ccccc2C(=O)N1C1CCOCC1` (centres undefined) the “activity change, negative = inhibition” value was 1.45% [at 114 µM]. `CC(C)(C)NCC(O)COc1cccc2c1CCCC2=O` (centres undefined) was tested, and the “activity change, negative = inhibition” value was -1.32% [at 114 µM]. With `O=C(O[C@@H]1O[C@H](CO)[C@@H](O)[C@H](O)[C@H]1O)c1c(O)cc(O)cc1/C=C/c1ccccc1` the “activity change, negative = inhibition” value was -0.616%. With `C=C1CCC2C(C)(C(=O)O)CC(O)CC2(C)C1CC/C(C)=C/C(=O)O` (centres undefined) the “activity change, negative = inhibition” value was 1.49%. With `CC(=O)OC[C@@]12[C@H](O)C[C@@H](C)[C@]3(C[C@@H](c4ccoc4)OC3=O)[C@H]1C[C@H](O)C[C@]21CO1` the “activity change, negative = inhibition” value was 5.77%. For `CC1=CC(=O)C2C(C)(C)CCCC2(C)C12CCC1(COC(=O)C1)O2` (centres undefined), the “activity change, negative = inhibition” value was -14.7%. For `C[C@H]1[C@H](C)CC[C@]2(C(=O)O[C@@H]3O[C@H](CO)[C@@H](O)[C@H](O)[C@H]3O)CC[C@]3(C(=O)O)C(=CCC4[C@@]5(C)CC[C@H](O[C@@H]6O[C@H](CO)[C@@H](O)[C@H](O)[C@H]6O)C(C)(C)C5CC[C@]43C)[C@H]12` (some centres undefined), the “activity change, negative = inhibition” value was 2.03% [at 30.2 µM]. For `CC(C)(O)c1ccc2c(c1)C(=O)CC1[C@](C)(CO)CCC[C@]21C` (some centres undefined), the “activity change, negative = inhibition” value was -12.6%. For `COC1C2=C(COC2=O)C2(C)CCCC(C)(CO)C2C1OC(=O)c1ccccc1` (centres undefined), the “activity change, negative = inhibition” value was -13.4%. `COc1cc(/C=C/C(=O)O[C@H]2[C@H](O)[C@@H](CO)O[C@@]2(CO)O[C@H]2O[C@H](COC(=O)c3ccc(O)cc3)[C@@H](O)[C@H](O)[C@H]2O)cc(OC)c1OC` was tested, and the “activity change, negative = inhibition” value was 5.12% [at 30.2 µM]. In the case of `CC(C)CC1(C(=O)OCc2ccc(O[C@@H]3O[C@H](CO)[C@@H](O)[C@H](O)[C@H]3O)cc2)CC(=O)OC(C(=O)O)CC(=O)OCC2OC(O1)C(OC(=O)/C=C/c1ccc(O)cc1)C(O)C2O` (some centres undefined), the “activity change, negative = inhibition” value is reported as 2.29% [at 30.2 µM]. With `COC1=CC(=O)O[C@@H](CCc2ccccc2)[C@@H]1O` the “activity change, negative = inhibition” value was 2% [at 114 µM]. For `CC1CCC2C(C)(C)C(O)CCC2(C)C12Cc1c(O)cc3c(c1O2)CN=C3N` (centres undefined), the “activity change, negative = inhibition” value was 4.39%. `CC1C/C=C/C=C\CCCCC(O)C/C=C/C(=O)O1` (centres undefined) was tested, and the “activity change, negative = inhibition” value was -1.69% [at 114 µM]. With `C[C@@H]1C[C@H]2[C@@H]3CCC4=CC(=O)C=C[C@]4(C)[C@@]3(F)[C@@H](O)C[C@]2(C)[C@@]1(O)C(=O)COP(=O)(O)O` the “activity change, negative = inhibition” value was 2.23% [at 114 µM]. For `CCC(CCO[C@@H]1O[C@H](CO[C@H]2OC[C@](O)(CO)[C@H]2O)[C@@H](O)[C@H](O)[C@H]1O)C(C)(C)O` (some centres undefined), the “activity change, negative = inhibition” value was 5.23%. In the case of `CCOc1nc2cccc(C(=O)OCc3oc(=O)oc3C)c2n1Cc1ccc(-c2ccccc2-c2noc(O)n2)cc1`, the “activity change, negative = inhibition” value is reported as -12.4% [at 114 µM]. With `CC(C)(O)C1=CCC23COC(C2)C(O)(C(=O)O)CCC13` (centres undefined) the “activity change, negative = inhibition” value was -3.41% [at 114 µM]. `CC1(C)CC[C@]2(C(=O)O)CC[C@]3(C)C(=CCC4[C@@]5(C)CC[C@H](O[C@@H]6O[C@H](C(=O)O)[C@@H](O)[C@H](O)[C@H]6O)C(C)(CO)C5CC[C@]43C)C2C1` (some centres undefined) was tested, and the “activity change, negative = inhibition” value was -5.54% [at 30.2 µM]. In the case of `CC1=C2C=C(CO)C(CO)CCC2(C)CCC1=O` (centres undefined), the “activity change, negative = inhibition” value is reported as -6.87% [at 114 µM]. In the case of `COc1cc([C@@H]2Oc3c(OC)cc(CCCO)cc3[C@@H]2CO[C@@H]2O[C@H](CO)[C@@H](O)[C@H](O)[C@H]2O)ccc1O`, the “activity change, negative = inhibition” value is reported as -1.63%. `C[C@@]12C[C@]3(O)O[C@H](O1)[C@]1(COC(=O)c4ccccc4)[C@H]3C[C@@]12O[C@@H]1O[C@H](COC(=O)c2ccccc2)[C@@H](O)[C@H](O)[C@H]1O` was tested, and the “activity change, negative = inhibition” value was 4.37%. With `C1CCN2CC3C[C@@H](CN4CCCC[C@@H]34)[C@H]2C1` the “activity change, negative = inhibition” value was 3.88% [at 114 µM]. For `CC1CCC2(C(=O)OC3OC(CO)C(O)C(O)C3O)CCC3(C(=O)O)C(=CCC4C5(C)CCC(OC6OC(C)C(O)C(O)C6O)C(C)(C)C5CCC43C)C2C1C` (centres undefined), the “activity change, negative = inhibition” value was -2.69% [at 30.2 µM]. In the case of `COc1cc(/C=C/CO)ccc1O[C@@H]1O[C@H](CO)[C@@H](O)[C@H](O)[C@H]1O`, the “activity change, negative = inhibition” value is reported as 2.31%.

— PubChem BioAssay (NCATS)
% is scaled to controls: 0 for no effect and ±100 for the full control effect.
